According to PubChem BioAssay (NCI):
Several values for one entry are separate records, joined by “and”; a condition that tells them apart may be missing. Equal entries are not always repeated. Compounds without any hit were thinned out: in the full panel of roughly 83,000, 20% have a hit.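 Step 1: grow cells in 96-well plates. Step 2: add test compound at a single concentration. Step 3: incubate 48 h. Step 4: record percent growth.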 Activity calls are given as the source filed them. The calls were made as follows: active = growth percent below 10; inactive = the rest.

Assays:
Test in all cases: NCI-60 one-dose screen, 48 h (100 = growth as untreated, 0 = no growth, -100 = all killed)
[1] = tested on: MOLT-4 leukemia
[2] = tested on: OVCAR-8 ovarian
[3] = tested on: OVCAR-5 ovarian
[4] = tested on: SK-OV-3 ovarian
[5] = tested on: IGROV1 ovarian
[6] = tested on: OVCAR-3 ovarian
[7] = tested on: HS 578T breast
[8] = tested on: NCI/ADR-RES ovarian
[9] = tested on: T-47D breast
[10] = tested on: MDA-MB-435 melanoma
[11] = tested on: SW-620 colon
[12] = tested on: MCF7 breast
[13] = tested on: HCT-116 colon
[14] = tested on: HCC-2998 colon
[15] = tested on: KM12 colon
[16] = tested on: SR leukemia; conditions: 10 µM unless noted
[17] = tested on: RPMI-8226 leukemia; conditions: 10 µM unless noted
[18] = tested on: OVCAR-4 ovarian; conditions: 10 µM unless noted
[19] = tested on: BT-549 breast; conditions: 10 µM unless noted

Question: CC(=O)OCC1OC([S-])C(OC(C)=O)C(OC(C)=O)C1OC(C)=O.[Au+].c1ccc(CN2[CH-]N(Cc3ccccc3)C(c3ccccc3)=C2c2ccccc2)cc1 was tested. Which growth ([1]; 4.75 µM) did it give?
Answer: 3.9% (active)

Question: And the growth ([1]; 10 µM)?
Answer: 13.5% (inactive)

Question: And the growth ([2]; 4.75 µM)?
Answer: 3.93% (active)

Question: What about the growth ([2]; 10 µM) of the same compound?
Answer: 22.3% (inactive)

Question: What about the growth ([3]; 4.75 µM) of the same compound?
Answer: 24.2% (inactive)

Question: What about the growth ([3]; 10 µM) of the same compound?
Answer: 72.2% (inactive)

Question: What about the growth ([4]; 4.75 µM) of the same compound?
Answer: -13.2% (active)

Question: What about the growth ([4]; 10 µM) of the same compound?
Answer: 70.4% (inactive)

Question: What about the growth ([5]; 4.75 µM) of the same compound?
Answer: -33.7% (active)

Question: What about the growth ([5]; 10 µM) of the same compound?
Answer: -67.2% (active)

Question: What about the growth ([6]; 4.75 µM) of the same compound?
Answer: -44.3% (active)

Question: What about the growth ([6]; 10 µM) of the same compound?
Answer: -95.7% (active)

Question: What about the growth ([7]; 4.75 µM) of the same compound?
Answer: 10% (inactive)

Question: What about the growth ([7]; 10 µM) of the same compound?
Answer: 28.5% (inactive)

Question: What about the growth ([8]; 4.75 µM) of the same compound?
Answer: 53.3% (inactive)

Question: And the growth ([8]; 10 µM)?
Answer: 66.5% (inactive)

Question: And the growth ([9]; 4.75 µM)?
Answer: -20.3% (active)

Question: What about the growth ([9]; 10 µM) of the same compound?
Answer: -52.1% (active)

Question: And the growth ([10]; 4.75 µM)?
Answer: 4.71% (active)

Question: What about the growth ([10]; 10 µM) of the same compound?
Answer: 29.4% (inactive)

Question: What about the growth ([11]; 4.75 µM) of the same compound?
Answer: -33% (active)

Question: What about the growth ([11]; 10 µM) of the same compound?
Answer: -17.6% (active)

Question: What about the growth ([12]; 4.75 µM) of the same compound?
Answer: 0.0903% (active)

Question: What about the growth ([12]; 10 µM) of the same compound?
Answer: -66.1% (active)

Question: And the growth ([13]; 4.75 µM)?
Answer: -5.84% (active)

Question: What about the growth ([13]; 10 µM) of the same compound?
Answer: -16.6% (active)

Question: And the growth ([14]; 4.75 µM)?
Answer: 16.7% (inactive)

Question: What about the growth ([14]; 10 µM) of the same compound?
Answer: -62.8% (active)

Question: What about the growth ([15]; 4.75 µM) of the same compound?
Answer: 6.84% (active)

Question: What about the growth ([15]; 10 µM) of the same compound?
Answer: 38% (inactive)

Question: For CN1CCc2cc3c(cc2C1O)OCO3 (stereo not given), which growth ([1]; 10 µM unless noted) is on record?
Answer: 111% (inactive)

Question: What about the growth [16] of the same compound?
Answer: 101% (inactive)

Question: What about the growth [17] of the same compound?
Answer: 94.4% (inactive)

Question: And the growth ([2]; 10 µM unless noted)?
Answer: 102% (inactive) and 109% (inactive)

Question: What about the growth ([3]; 10 µM unless noted) of the same compound?
Answer: 94.6% (inactive) and 94.1% (inactive)

Question: What about the growth [18] of the same compound?
Answer: 108% (inactive)

Question: What about the growth ([4]; 10 µM unless noted) of the same compound?
Answer: 97.9% (inactive) and 105% (inactive)

Question: What about the growth ([5]; 10 µM unless noted) of the same compound?
Answer: 117% (inactive) and 108% (inactive)

Question: And the growth ([6]; 10 µM unless noted)?
Answer: 17.1% (inactive) and 105% (inactive)

Question: And the growth ([7]; 10 µM unless noted)?
Answer: 55.3% (inactive) and 103% (inactive)

Question: What about the growth ([8]; 10 µM unless noted) of the same compound?
Answer: 95.9% (inactive) and 107% (inactive)

Question: And the growth ([9]; 10 µM unless noted)?
Answer: 69.3% (inactive) and 102% (inactive)

Question: And the growth [19]?
Answer: -78.9% (active) and 100% (inactive)

Question: And the growth ([10]; 10 µM unless noted)?
Answer: 37.8% (inactive) and 102% (inactive)

Question: And the growth ([11]; 10 µM unless noted)?
Answer: 96.1% (inactive) and 100% (inactive)

Question: What about the growth ([12]; 10 µM unless noted) of the same compound?
Answer: 79.5% (inactive) and 94.6% (inactive)

Question: And the growth ([13]; 10 µM unless noted)?
Answer: 104% (inactive) and 101% (inactive)

Question: What about the growth ([14]; 10 µM unless noted) of the same compound?
Answer: 102% (inactive) and 108% (inactive)

Question: What about the growth ([15]; 10 µM unless noted) of the same compound?
Answer: 57.8% (inactive) and 103% (inactive)

Question: With C=CCOC(=O)C(Br)CC (stereo not given) as the compound, how does the growth ([1]; 10 µM unless noted) read?
Answer: 102% (inactive)

Question: What about the growth [16] of the same compound?
Answer: 100% (inactive)

Question: What about the growth [17] of the same compound?
Answer: 112% (inactive)

Question: And the growth ([2]; 10 µM unless noted)?
Answer: 106% (inactive)

Question: What about the growth ([3]; 10 µM unless noted) of the same compound?
Answer: 113% (inactive)

Question: And the growth [18]?
Answer: 108% (inactive)

Question: And the growth ([4]; 10 µM unless noted)?
Answer: 105% (inactive)

Question: What about the growth ([5]; 10 µM unless noted) of the same compound?
Answer: 115% (inactive)

Question: And the growth ([6]; 10 µM unless noted)?
Answer: 105% (inactive)

Question: And the growth ([7]; 10 µM unless noted)?
Answer: 104% (inactive)

Question: And the growth ([8]; 10 µM unless noted)?
Answer: 107% (inactive)

Question: What about the growth ([9]; 10 µM unless noted) of the same compound?
Answer: 95.8% (inactive)

Question: What about the growth [19] of the same compound?
Answer: 111% (inactive)

Question: What about the growth ([10]; 10 µM unless noted) of the same compound?
Answer: 109% (inactive)

Question: What about the growth ([11]; 10 µM unless noted) of the same compound?
Answer: 104% (inactive)

Question: What about the growth ([12]; 10 µM unless noted) of the same compound?
Answer: 103% (inactive)

Question: What about the growth ([13]; 10 µM unless noted) of the same compound?
Answer: 104% (inactive)

Question: And the growth ([14]; 10 µM unless noted)?
Answer: 101% (inactive)

Question: What about the growth ([15]; 10 µM unless noted) of the same compound?
Answer: 112% (inactive)

Question: What does the source list for CN(C)c1ccc([N+](=O)[O-])c([N+](=O)[O-])c1?
Answer: growth ([1]; 10 µM unless noted): 107% (inactive) and 100% (inactive); growth [16]: 78.3% (inactive); growth [17]: 106% (inactive) and 103% (inactive); growth ([2]; 10 µM unless noted): 104% (inactive) and 96.3% (inactive); growth ([3]; 10 µM unless noted): 113% (inactive) and 101% (inactive); growth [18]: 101% (inactive); growth ([4]; 10 µM unless noted): 108% (inactive) and 112% (inactive); growth ([5]; 10 µM unless noted): 112% (inactive) and 107% (inactive); growth ([6]; 10 µM unless noted): 119% (inactive) and 125% (inactive); growth ([7]; 10 µM unless noted): 96.4% (inactive) and 103% (inactive); growth ([8]; 10 µM unless noted): 104% (inactive) and 97.9% (inactive); growth ([9]; 10 µM unless noted): 105% (inactive) and 97.2% (inactive); growth [19]: 90.5% (inactive) and 105% (inactive); growth ([10]; 10 µM unless noted): 99% (inactive) and 97.1% (inactive); growth ([11]; 10 µM unless noted): 101% (inactive) and 111% (inactive); growth ([12]; 10 µM unless noted): 83.6% (inactive) and 91% (inactive); growth ([13]; 10 µM unless noted): 98.2% (inactive) and 102% (inactive); growth ([14]; 10 µM unless noted): 96.6% (inactive) and 107% (inactive); growth ([15]; 10 µM unless noted): 109% (inactive) and 112% (inactive)

Question: How did the growth ([1]; 10 µM unless noted) turn out when COc1cc(C2C3=C(CCCC3=O)N(CCO)c3cc4c(cc32)CCC4)cc(OC)c1OC (stereo not given) was run?
Answer: 93.5% (inactive)

Question: And the growth [16]?
Answer: 117% (inactive)

Question: And the growth [17]?
Answer: 76.2% (inactive)

Question: And the growth ([2]; 10 µM unless noted)?
Answer: 83.5% (inactive)

Question: And the growth ([3]; 10 µM unless noted)?
Answer: 96.1% (inactive)

Question: And the growth [18]?
Answer: 75.5% (inactive)

Question: What about the growth ([4]; 10 µM unless noted) of the same compound?
Answer: 114% (inactive)

Question: And the growth ([5]; 10 µM unless noted)?
Answer: 98.4% (inactive)

Question: What about the growth ([6]; 10 µM unless noted) of the same compound?
Answer: 93.5% (inactive)

Question: What about the growth ([7]; 10 µM unless noted) of the same compound?
Answer: 99.9% (inactive)

Question: What about the growth ([8]; 10 µM unless noted) of the same compound?
Answer: 87.8% (inactive)

Question: And the growth ([9]; 10 µM unless noted)?
Answer: 38.2% (inactive)

Question: What about the growth [19] of the same compound?
Answer: 109% (inactive)

Question: What about the growth ([10]; 10 µM unless noted) of the same compound?
Answer: 100% (inactive)

Question: What about the growth ([11]; 10 µM unless noted) of the same compound?
Answer: 103% (inactive)

Question: And the growth ([12]; 10 µM unless noted)?
Answer: 23% (inactive)

Question: What about the growth ([13]; 10 µM unless noted) of the same compound?
Answer: 68.6% (inactive)

Question: And the growth ([14]; 10 µM unless noted)?
Answer: 78.9% (inactive)

Question: What about the growth ([15]; 10 µM unless noted) of the same compound?
Answer: 90.5% (inactive)

Question: Which growth ([1]; 10 µM unless noted) does the source give for CCCN1C(=O)NC(=O)C(CC)(N2C(=O)c3c(F)c(F)c(F)c(F)c3C2=O)C1=O (stereo not given) here?
Answer: -79.6% (active)

Question: And the growth [16]?
Answer: -76.5% (active)

Question: What about the growth [17] of the same compound?
Answer: -30% (active)

Question: What about the growth ([2]; 10 µM unless noted) of the same compound?
Answer: -56.7% (active)

Question: And the growth ([3]; 10 µM unless noted)?
Answer: -88.1% (active)

Question: And the growth [18]?
Answer: -43.1% (active)

Question: And the growth ([4]; 10 µM unless noted)?
Answer: -25.4% (active)

Question: And the growth ([5]; 10 µM unless noted)?
Answer: -77.9% (active)

Question: What about the growth ([6]; 10 µM unless noted) of the same compound?
Answer: -96.4% (active)

Question: And the growth ([7]; 10 µM unless noted)?
Answer: -24.6% (active)

Question: What about the growth ([8]; 10 µM unless noted) of the same compound?
Answer: -28.5% (active)

Question: And the growth ([9]; 10 µM unless noted)?
Answer: -52.3% (active)

Question: And the growth [19]?
Answer: -78.8% (active)

Question: And the growth ([10]; 10 µM unless noted)?
Answer: -60.3% (active)

Question: And the growth ([11]; 10 µM unless noted)?
Answer: -92.9% (active)

Question: And the growth ([12]; 10 µM unless noted)?
Answer: -76.5% (active)

Question: What about the growth ([13]; 10 µM unless noted) of the same compound?
Answer: -78.2% (active)

Question: What about the growth ([14]; 10 µM unless noted) of the same compound?
Answer: -87% (active)

Question: What about the growth ([15]; 10 µM unless noted) of the same compound?
Answer: -96.2% (active)
